From PubChem BioAssay (NCI)
The panel holds about 79,000 compounds, 15% with a hit somewhere; the sample as a whole holds those more often. Values without a mark were called inactive. Activity calls are given as the source filed them. Rule as the data show it: active = growth inhibition above about 70%; inactive = the rest.

Assay: NCI Yeast Anticancer Drug Screen. Data for the rad50 strain (AID 155);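 also: 0% = growth of vehicle-only cultures of the same strain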
Conditions: S. cerevisiae rad50 strain growth inhibition; at 3.7 µM; hits give high values
Procedure, shortened: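 Yeast carrying a defined DNA repair defect were exposed to test compounds, and growth was compared with vehicle-treated controls to give percent inhibition.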

Row | SMILES | growth inhibition
1 | CCC/C(Cl)=N\OC(=O)Nc1cccc(C(F)(F)F)c1 | 14%
2 | [O-][n+]1c2ccc(O)cc2nc2ccc(Cl)cc21 | 24%
3 | Clc1ccccc1C1OC1c1ccccc1Cl (centres undefined) | -62%
4 | c1ccc2c(c1)c1ncccc1c1nccnc21 | 9%
5 | CC(=O)Nc1ccc2c(c1)C(=Nc1ccc(C(=O)O)cc1)c1ccccc1-2 | 0%
6 | COc1ccc(OC)c2cc3ccccc3cc12 | -1%
7 | COc1cc(C2c3cc4c(cc3OC(NNc3ccccc3)C2C)OCO4)cc(OC)c1OC (centres undefined) | 33%
8 | O=C1c2cc([N+](=O)[O-])ccc2-c2cccc(F)c21 | 32%
9 | CCCCCCCCCCCC(=O)N(C)C | -5%
10 | CCCCCCCCCCCC1=C(O)C(=O)C=C(O)C1=O | -15%
11 | Cc1ccc(CSC(N)=Nc2ccccc2)cc1C | 5%
12 | CCCCCCCCCCC1CCC(=O)O1 (centres undefined) | -46%
13 | O=[N+]([O-])c1cc(CCl)ccc1CCl | 20%
14 | Nc1ccc2c(c1)C(=O)c1cccc(N)c1C2=O | 45%
15 | CCCCCCCCCCNC(=O)OCC | 9%
16 | CC1=C(C)Cc2c(O)ccc(O)c2C1 | 17%
17 | COc1ccc2c(c1)C(=O)c1ccccc1C2 | 18%
18 | CCC(=O)OCCn1c2nc(=O)[nH]c(=O)c-2nc2cc(C)c(C)cc21 | -17%
19 | O=C(OCCN1CCCCCC1)C(c1ccsc1)C1CCCCC1 (centres undefined) | 17%
20 | Oc1c(Br)cc(Br)cc1C1CCCCC1 | -9%

Row | SMILES | growth inhibition
21 | CC1(C)[C@@H]2CC[C@]1(C)[C@H](OC(=O)CSC#N)C2 | 1%
22 | S=C(N/N=C(/c1ccccc1)c1ccccn1)N1CCCCCC1 | 6%
23 | Cc1ccc2[nH]c3c(C)c4cc[n+](C)cc4c(C)c3c2c1 | 16%
24 | CNC(=O)OCc1c(COC(=O)NC)c(-c2ccc(-c3ccccc3)cc2)n(C)c1C | -15%
25 | COc1ccccc1/C=C1\Sc2scc(-c3cccc([N+](=O)[O-])c3)[n+]2C1=O | 93% (active)
26 | O=[N+]([O-])c1ccc2c(c1)C(N1CCN(CCO)CC1)Cc1ccc(F)cc1S2 (centres undefined) | 1%
27 | Cc1ccc(CCC2=CCCc3c2ccc2ccccc32)cc1 | -2%
28 | O=[N+]([O-])c1cccc2nccc(NCCCO)c12 | 3%
29 | Cc1ccc(-n2cc(-c3ccc(Cl)cc3)c(C#N)c2N)cc1 | -3%
30 | Cc1ccc(S/N=C\c2ccccc2O)cc1 | -12%
31 | O=C(O)C1OC1(c1cccc(Cl)c1)c1ccccc1Cl (centres undefined) | 7%
32 | NC(=S)N/N=C\c1nccc2ccccc12 | -3%
33 | Clc1cccc(C(Nc2nncs2)Nc2nncs2)c1Cl | 48%
34 | O=C(OCC=C1CCCC1)c1cc([N+](=O)[O-])cc([N+](=O)[O-])c1 | 4%
35 | O=C(Nc1ccccc1)C(=O)C(C(=O)c1ccccc1)C(c1ccccc1)c1ccccc1 (centres undefined) | -6%
36 | N#CN1C2CCC1CC(=O)C2 | 1%
37 | COc1ccccc1C(=O)OCC1CCCN2CCCCC12 (centres undefined) | 8%
38 | CCNc1nnc(CSc2nc(-c3ccccc3)c(-c3ccccc3)[nH]2)s1 | -15%
39 | O=C1c2ccccc2-c2n[nH]c3cccc1c23 | 29%
